Test results: the supplement of paper PMC6555819

Key:
Experiment in all cases: PBM binding z-score (relative to random genomic background probes); higher = stronger binding; sequences stand for … in GC…GCGATTGACAGCGTAGAATGAAGG
[1] = tested on: PPARg:RXRa DBDmut IVT, anti-RXR (DBD mutation: RXRa K156A/R161A, NR concentration 270 nM, RXRa partner concentration 90 nM)
Procedure, shortened: (§1)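 Antibodies against each partner of ligand-free nuclear receptor dimers (one per run) detected binding on custom Agilent 4×180K protein-binding microarrays after 1 h incubation. The double-stranded probes had 34-nt variable regions carrying direct-repeat seeds, single-nucleotide variants, half-site ablations and random human genomic background sequences. Binding z-scores, from regression-normalized fluorescence, use the random background probes as reference.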

[2] = tested on: PPARg:RXRa IVT, anti-PPARg (NR concentration 270 nM, RXRa partner concentration 90 nM)
Procedure, shortened: as §1

[3] = tested on: PPARg DBDmut:RXRa IVT, anti-PPARg (DBD mutation: PPARg1 K132A/R137A, NR concentration 270 nM, RXRa partner concentration 90 nM)
Procedure, shortened: as §1

[4] = tested on: PPARg DBDmut IVT, anti-PPARg (DBD mutation: PPARg1 K132A/R137A, NR concentration 270 nM)
Procedure, shortened: as §1

[5] = tested on: PPARg homodimer (NR concentration 180 nM)
Procedure, shortened: as §1

[6] = tested on: PXR:RXRa (NR concentration 270 nM, RXRa partner concentration 90 nM)
Procedure, shortened: as §1

[7] = tested on: PXR homodimer (NR concentration 270 nM)
Procedure, shortened: as §1

[8] = tested on: RARa:RXR (NR concentration 270 nM, RXRa partner concentration 90 nM)
Procedure, shortened: as §1

[9] = tested on: RARa homodimer (NR concentration 270 nM)
Procedure, shortened: as §1

[10] = tested on: RARb:RXRa (NR concentration 270 nM, RXRa partner concentration 90 nM)
Procedure, shortened: as §1

Row | Sequence | PBM binding z-score [1] | PBM binding z-score [2] | PBM binding z-score [3] | PBM binding z-score [4] | PBM binding z-score [5] | PBM binding z-score [6] | PBM binding z-score [7] | PBM binding z-score [8] | PBM binding z-score [9] | PBM binding z-score [10]
1 | TCAGACAGGTGAAGGTATCTCAGGTACGCAGTCG | 2.51 | 0.967 | -0.232 | 0.111 | 0.602 | 0.375 | 0.13 | 0.509 | 0.153 | 1.08
2 | TAGGCTAGGTCAGATCGGGCCAGTATACGCTATA | 0.883 | 1.39 | -0.0594 | -0.524 | 0.195 | 1.54 | -0.57 | 1.55 | -0.477 | 3.3
3 | ATCTCTAGGTGAAGTTCAGTGAAAGATCGATAGA | 4.94 | 4.09 | 1.05 | 1.05 | 0.329 | 0.872 | 0.828 | 0.684 | 0.618 | 1.7
4 | CATCAAAGTTCAAGGTAACGTAACAGAAAGCAGC | 0.753 | 1.84 | 1.29 | 1.96 | 2.92 | 4.19 | 2.76 | 3.44 | 2.21 | 5.31
5 | TCATATAGGTTATACAGGTGAAAGTCGGCATCTA | 4.73 | 4.18 | 1.95 | 0.981 | 1.6 | 1.27 | 1.03 | 1.9 | 1.84 | 1.51
6 | CAAACTAGGTGAAGGTCAAAGTCGGTTTGTGCCA | 8.04 | 8.04 | 2.16 | 0.309 | 2.76 | 3.95 | 0.968 | 4.27 | 0.0969 | 3.87
7 | CGTCCAAGGTCAGAGAGGTCGGTGAATGCCGAGT | 2.42 | 2.66 | -0.525 | -1.08 | 0.814 | 3.88 | 5.12 | 2.96 | -0.301 | 4.51
8 | CCTAGCAGGCCAGGGTCGCTCAAGCATTTCGCTT | -0.39 | -0.535 | -1.87 | -2.27 | -0.112 | 1.78 | -0.439 | 1.84 | -0.399 | 0.562
9 | GCTGCTAGGTCAACTGATGGTAAGCTAAAGCTCG | 5.03 | 3.79 | -0.843 | -0.572 | 1.33 | 1.29 | -0.824 | 2.02 | 0.282 | 4.06
10 | GGAACGAGGGCAAAGTTGGTAGCATCTGTCGACG | 4.05 | 3.9 | 0.127 | -0.27 | 0.782 | 0.589 | -0.136 | 0.765 | -0.548 | 2.31
11 | TAGCCTTGGTCATTCAGGGGCCAGTATAGAAAGC | -0.687 | 0.278 | -0.367 | -0.339 | -0.308 | 0.0515 | -0.437 | 0.596 | -0.818 | 1.44
12 | TGAATGAGGTTAAAGATCAGGGATCGTGGCGTCG | 2.1 | 3.36 | 0.927 | 0.328 | 2.57 | 1.75 | -0.845 | 3.09 | -0.37 | 1.85
13 | ACTAGCGGGCCAAGGGTCACTCAAGATTAGTCCG | 0.353 | 3.65 | -0.682 | -0.893 | 0.892 | 3.21 | -0.327 | 4.1 | 0.108 | 3.38
14 | CGAACTAGGTCTTCCAGGACAGTGAATACATTGA | 4.68 | 3.48 | 0.439 | 0.129 | -0.375 | -0.421 | -0.138 | -0.242 | -0.331 | 0.384
15 | ACAGACAGGTGATGAAGGTAACTTAGGCTATCAT | 0.373 | 0.171 | 0.414 | 0.165 | 0.0231 | -0.0368 | -0.316 | 0.217 | 0.132 | 0.163
16 | AGAATGAGGTTACCAAAGATCAGGCAAACGCTTG | 3.6 | 3.49 | 0.423 | 0.272 | 0.661 | 1.24 | -0.362 | 2.11 | -0.358 | 2
17 | CCGACTGGGGCAAAGGTTACAATACTCAGTACGA | 4.99 | 6.06 | 0.209 | 0.0744 | 1.56 | 2.63 | -0.0818 | 4.23 | 0.27 | 2.55
18 | CAAACTAGTTCACGAAAGGTCAAAGTCGAATGAC | 2.5 | 3.57 | 1.49 | 0.645 | 5.52 | 6.88 | 5.53 | 7 | 3.03 | 4.89
19 | AGTCAAAGTTCATCTAGGTAACGGAAGATATGCT | 0.826 | 4.12 | 1.91 | 0.45 | 3.26 | 5.42 | 7.16 | 3.87 | 2.15 | 4.94
20 | CCTACTGGGCCAAAGATCATTGATTCCAATGCTC | 4.33 | 4.24 | -0.277 | 0.286 | 0.269 | -0.408 | -0.738 | -0.185 | -0.399 | -0.0314
21 | GCATATAGGTAATACAAGGCGAAAGTCCGATTGT | 4.13 | 2.28 | 0.423 | 0.106 | 0.176 | 0.00476 | -0.179 | 0.458 | -0.221 | -0.0161
22 | CCAGACAGGTGAGAAGGTAACTCCGCCTCGATTA | 1.06 | 0.448 | -0.414 | -1.08 | 0.567 | -0.515 | -0.154 | 0.0222 | 0.152 | 0.539
23 | GAGACAGGGTCAAGGCCAGAGTACGCGTATTGAT | 1.79 | 2.9 | 0.251 | -0.239 | 2 | 3.78 | -0.543 | 4.4 | 0.471 | 4.2
24 | TCTTGTAGATCAATAGATGTTAAGAAAGTGCGCT | 1.57 | 0.386 | 0.918 | 1.19 | -0.501 | 0.533 | 0.037 | 0.616 | 0.125 | -0.26
